Inhibition data for 62 compounds are collected here from PubChem BioAssay AID504329 (Southern Research Specialized Biocontainment Screening …, 2011).

Out of some 340,000 compounds screened, about 1,000 (0.29%) were called active. Cut-off read from the data, not from the text of the source: inconclusive = inhibition above about 27% without an active follow-up result; inactive = below that. A selection follows. Measured potencies and affinities stand elsewhere.

The assay is described as follows: H1N1 influenza NS1A inhibitors, functional cell based assay (AID 504329). The conditions noted are these: percent inhibition, at 12.5 µM, stronger effect = higher value.
On to `CSc1cccc(NC(=O)CN(C)S(=O)(=O)c2ccc(C)cc2)c1`, for which the inhibition was -2.41% (inactive).
For `CCOc1ccc(NS(=O)(=O)c2ccc(C(=O)NCC(C)(C)N3CCOCC3)cc2)cc1` the value was -14.4% (inactive); for `O=C(CCCC(=O)N/N=C\c1ccccn1)N/N=C\c1ccccn1`, -2.81% (inactive); for `Cc1ccc(NC(=S)NCc2ccccn2)cc1`, -14.7% (inactive).
For `O=C(Cc1ccccc1)N/N=C/c1ccccn1` the value was -2.81% (inactive); for `S=C(NCc1ccccc1)NCc1ccccn1`, 1.05% (inactive).
For `Cc1ccc2c(c1)oc(=O)n2CC(=O)c1ccccc1` the value was -20.6% (inactive); for `CCOC(=O)CC1CCCCN1C(=O)c1ccc2nc(CCOC)oc2c1` (configuration not stated), 1.79% (inactive).
In the case of `CCN1CCN(Cc2nc3cc(NC(=O)COc4ccc([N+](=O)[O-])cc4)ccc3n2C)CC1`, the inhibition is 0.32% (inactive).
The result for `CC(=O)c1ccc(N(CC(=O)NCC2CCCO2)C(=O)CCC(=O)Nc2cc(C)on2)cc1` (configuration not stated) reads -8.06% (inactive).
For `Cc1cccn2c(=O)c(C(=O)NC3CCCCC3)c(O)nc12` the value was 5.08% (inactive); for `CCOC(=O)C1CCCN(C(=O)/C=C/c2ccc(Cl)cc2)C1` (configuration not stated), -12.8% (inactive); for `O=C(O)C1C2C=CC(C2)C1C(=O)Nc1ccc(Cl)c(Cl)c1` (configuration not stated), 1.34% (inactive).
For `COC(=O)c1cccc(/C=N/NC(N)=S)c1O` the value was -14.3% (inactive); for `NC(=S)N/N=C/c1ccccc1`, -0.87% (inactive); for `Oc1ccccc1C=NNC(=S)NN=Cc1ccccc1O`, 16.5% (inactive).
As for `NC(=S)N/N=C/c1cccc(/C=N/NC(N)=S)c1`, the inhibition was -0.05% (inactive).
For `Cc1ccc(NC(=O)c2cc(S(=O)(=O)N3CCCC3)cn2C)cc1` the value was 2.93% (inactive); for `COc1cccc(S(=O)(=O)Nc2ccc(C(=O)N3CCN(C(=O)c4ccco4)CC3)cc2)c1`, 5.1% (inactive).
For `COC(=O)C=CC(=NNc1ccccc1)c1ccccc1` the value was 3.06% (inactive).
Regarding `Cc1nn(Cc2ccc(Cl)cc2)c(C)c1NC(=O)CCCn1nc(C)c([N+](=O)[O-])c1C`, the inhibition is 10.9% (inactive).
For `O=C(c1ccc(Cl)cc1)C1CCCN(Cc2cccc3cccnc23)C1` (configuration not stated) the value was -0.71% (inactive); for `Oc1c(Br)cc(Br)c2cccnc12`, -9.24% (inactive).
The result for `Oc1c(CN2CCN(c3ccccc3)CC2)cc(Br)c2cccnc12` reads 14.4% (inactive); that for `O=C(O)c1ccc2cccnc2c1O`, -0.15% (inactive).
In the case of `CC(C(=O)NC1CCCCCC1)N(c1ccccc1)S(C)(=O)=O` (configuration not stated), the inhibition is 7.2% (inactive).
Take `CC1(C)Cc2cccc(Oc3ccc(S(=O)(=O)N4CCCC4)cn3)c2O1`: the inhibition was 6.74% (inactive).
On to `CC(C)(CNC(=O)C1CCCN1C(=O)c1cccs1)N1CCOCC1` (configuration not stated), for which the inhibition is -1% (inactive).
As for `O=C(c1cc(-c2ccc(Cl)cc2)n[nH]1)N1CCc2ccccc2C1`, the inhibition is -1.28% (inactive).
The result for `COc1ccccc1C(=O)NC(=O)COC(=O)c1cnc(C)cn1` reads 1.58% (inactive); that for `CCc1cccc(CC)c1NC(=S)NCCc1ccc(O)c(O)c1`, 9.59% (inactive).
For `CCN1/C(=C/c2ccc3ccccc3[n+]2CCCS(=O)(=O)[O-])C=Cc2cc(C)ccc21` the value was 19.6% (inactive).
For `CCN1/C(=C/c2ccc3cc(C)ccc3[n+]2CC)Sc2cc(C)c(C)cc21` the value was 28.7% (inactive); for `CCN1/C(=C/c2ccc3cc(C)ccc3[n+]2CC)Sc2ccc3sccc3c21`, -14% (inactive).
Take `CCN1C(=C(C#N)C#N)C=Cc2ccccc21`: the inhibition was -6.42% (inactive).
The result for `CCN1/C(=C\c2ccc3cc(C)ccc3[n+]2CC)Sc2cc(C)c(C)cc21` reads 25.6% (inactive).
For `CCN1/C(=C/c2ccc3cc(C)ccc3[n+]2CC)Sc2ccccc21` the value was 21% (inactive); for `CC(=O)N(C)C(c1ccc(N(C)C)cc1)c1nnnn1-c1c(C)cccc1C` (configuration not stated), 3.51% (inactive).
For `CCCC(=O)Nc1nnc(S(=O)(=O)N(CC(C)C)c2ccccc2)s1` the value was -2.29% (inactive); for `CCN(CC)C(=O)[C@H]1C[C@H](CC(=O)NCCc2ccccn2)C(=O)N2CCc3c([nH]c4ccc(Cl)cc34)[C@]12C`, 15.9% (inactive); for `O=C(CCC1CCCN(c2ncccn2)C1)NCc1ccccc1F` (configuration not stated), -9.11% (inactive).
As to `O=C1OCc2cc(NC(=O)C34CC5CC(CC(C5)C3)C4)ccc21`, the inhibition is 1.32% (inactive).
The result for `O=C(O)c1cccc2c1-c1ccc(Cl)cc1C2=O` reads -19.9% (inactive).
The result for `Nc1ccc2c(c1)C(=O)c1ccc(Cl)cc1-2` reads -15.2% (inactive); that for `C[C@@H]1Cc2c(O)c(O)cc(O)c2C(=O)O1`, 3.88% (inactive).
The result for `CC1CC(=O)c2c(cc3c(-c4c(O)cc(O)c5c(O)c6c(cc45)OC(C)CC6=O)c(O)cc(O)c3c2O)O1` (configuration not stated) reads 24.8% (inactive); that for `O=C(CSc1nnc(-c2ccco2)n1CC1CCCO1)NC1CCCC1` (configuration not stated), 20.3% (inactive).
Consider `CCOc1ccc2[nH]c3ncccc3c(=O)c2c1`, for which the inhibition is 3.05% (inactive).
For `CCOc1ccc(N=Nc2ccc(O)c3ncccc23)cc1` the value was 4% (inactive); for `O=C(Nc1cccc(O)c1)c1ccc([N+](=O)[O-])cc1Cl`, -2.66% (inactive); for `O=C(Nc1ccc([N+](=O)[O-])cc1Cl)c1cc(Cl)ccc1O`, 8.63% (inactive).
The result for `Cc1cccc(NS(=O)(=O)c2csc(C(N)=O)c2)c1` reads 14.1% (inactive); that for `Cc1cccc(OCCCC(=O)NNC(=O)c2ccc(F)cc2)c1`, -5.91% (inactive).
Regarding `COc1cc(N=Nc2ccc(C(=O)N(C)C)cc2)c(C)cc1N`, the inhibition is 11.5% (inactive).
For `COc1ccc(N=Nc2ccc(N)nc2N)cc1` the value was 20.4% (inactive).
The result for `Cn1c(Cn2c(=O)sc3ccccc32)nnc1SCC(=O)NCCc1ccccc1` reads 1.01% (inactive); that for `CN(C)c1ccc(N=Nc2ccccc2C(=O)OCC(=O)N2CCCCCC2)cc1`, 28.4% (inactive).
For `CN(C)c1ccc(N=Nc2ccccc2C(=O)OCC(=O)Nc2ccccc2C(F)(F)F)cc1` the value was 28.2% (inactive); for `CN(C)c1ccc(N=Nc2ccccc2C(=O)OCC(=O)NCC2CCCCC2)cc1`, 8.64% (inactive); for `CN(C)c1ccc(N=Nc2ccccc2C(=O)OCC(=O)N2CCCC2)cc1`, 22.2% (inactive).
Regarding `CC(=O)c1ccc(NC(=O)COC(=O)c2ccccc2N=Nc2ccc(N(C)C)cc2)cc1`, the inhibition was 17.2% (inactive).
For `CN(C)c1ccc(N=Nc2ccccc2C(=O)OCC(=O)N(C)C2CCCCC2)cc1` the value was 10.8% (inactive).

The term inhibition denotes the change of the read-out against control, counted positive when it falls.
